We go through 8 compounds from PubChem BioAssay (NCI).

Where “and” joins values, the source holds several entries; their conditions need not be identical. Identical values can stand only once. The panel holds about 79,000 compounds, 15% with a hit somewhere; the sample as a whole holds those more often. A structure can be active in one record and inactive in another. Calls of active or inactive are those of the source. Rule as the data show it: active = growth inhibition above about 70%; inactive = the rest.

A short description of assay [1]: NCI Yeast Anticancer Drug Screen. Data for the rad50 strain (AID 155).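 Also: 0% = growth of vehicle-only cultures of the same strain.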 The conditions noted are these: S. cerevisiae rad50 strain growth inhibition, stronger effect = higher value. The gist of the method: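 Yeast carrying a defined DNA repair defect were exposed to test compounds, and growth was compared with vehicle-treated controls to give percent inhibition.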
Assay [2] in a line: NCI Yeast Anticancer Drug Screen. Data for the mec2-1 strain (AID 157). The note with it: S. cerevisiae mec2-1 strain, stronger effect = higher value. An outline of the steps: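 Strain: mec2-1 (DNA repair/cell cycle alteration). Compound exposure, then growth measured; inhibition expressed relative to vehicle.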
Assay [3] can be described thus: NCI Yeast Anticancer Drug Screen. Data for the sgs1 mgt1 strain (AID 161).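 Also: 0% = growth of cultures given vehicle only.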 The conditions noted are these: S. cerevisiae sgs1 mgt1 strain, stronger effect = higher value. An outline of the steps:
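Inhibition of yeast growth, normalised to vehicle-treated controls, is reported for a strain bearing genetic alterations in DNA damage repair.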

Assay [4] can be described thus: NCI Yeast Anticancer Drug Screen. Data for the cln2 rad14 strain (AID 165).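 Also: 0% = growth equal to vehicle treated cultures.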 The conditions noted are these: S. cerevisiae cln2 rad14 strain, stronger effect = higher value. An outline of the steps: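 Compounds are applied to the cln2 rad14 yeast strain, and growth is then compared with that of vehicle-treated cultures to give inhibition.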
Assay [5] in a line: NCI Yeast Anticancer Drug Screen. Data for the bub3 strain (AID 167). The conditions noted are these: S. cerevisiae bub3 mutant strain, stronger effect = higher value. An outline of the steps:
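Compounds were applied to a genetically altered yeast strain carrying a cell-cycle control defect. Growth inhibition was scored against vehicle-treated controls.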

Assay [6] is described as follows: NCI Yeast Anticancer Drug Screen. Data for the mlh1 rad18 strain (AID 175). The conditions noted are these: S. cerevisiae mlh1 rad18 strain growth inhibition, stronger effect = higher value. An outline of the steps:
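Read-out is yeast growth inhibition, calculated against vehicle-only controls. The compound was applied to a strain engineered with DNA damage repair alterations.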

[7] abbreviates: at 5.0 µM (retest, dose inferred, filed as 0.5).
The mark [8] stands for this setting: at 50.0 µM (retest, dose inferred, filed as 5.0).

As to `C=C(C)C(=O)Oc1ccc(N=Nc2ccccc2)ccc1=O`, the growth inhibition in assay [1] (setting [7]) was 2% (inactive); in assay [1] (setting [8]) it was 89% (active); in assay [1] (at 50.0 µM), 95.3% (active); in assay [2] (setting [7]) it was 5% (inactive); in assay [2] (setting [8]), 93% (active); in assay [2] (at 50.0 µM) it was 81% (active). For the same compound, the growth inhibition in assay [3] (setting [7]) was 6% (inactive); in assay [3] (setting [8]), 93% (active); in assay [3] (at 50.0 µM), 93% (active); in assay [4] (setting [7]), 4% (inactive); in assay [4] (setting [8]) it was 77% (active); in assay [4] (at 50.0 µM), 59.9% (inactive). The growth inhibition in assay [5] (setting [7]) is -2% (inactive); in assay [5] (setting [8]), 86% (active); in assay [5] (at 50.0 µM) it was 81.8% (active); in assay [6] (setting [7]) it was 12% (inactive); in assay [6] (setting [8]), 96% (active); in assay [6] (at 50.0 µM), 94.5% (active).

As to `O=C(O)c1ccccc1C(=O)O`, the growth inhibition is -3% (inactive) in assay [1] (setting [7]); 8% (inactive) in assay [1] (setting [8]); -29.7% (inactive) and 15.6% (inactive) in assay [1] (at 50.0 µM); -3% (inactive) in assay [2] (setting [7]); 4% (inactive) in assay [2] (setting [8]); -14.8% (inactive) and 5.1% (inactive) in assay [2] (at 50.0 µM). Further, the growth inhibition was 0% (inactive) in assay [3] (setting [7]); 7% (inactive) in assay [3] (setting [8]); 4.95% (inactive) and -23.6% (inactive) in assay [3] (at 50.0 µM); 4% (inactive) in assay [4] (setting [7]); 7% (inactive) in assay [4] (setting [8]); 21.1% (inactive) and 54.1% (inactive) in assay [4] (at 50.0 µM). The growth inhibition in assay [5] (setting [7]) was 2% (inactive); in assay [5] (setting [8]), -6% (inactive); in assay [5] (at 50.0 µM), -7.45% (inactive) and -11.4% (inactive); in assay [6] (setting [7]), -2% (inactive); in assay [6] (setting [8]), 7% (inactive); in assay [6] (at 50.0 µM), -5.8% (inactive) and 7% (inactive).

As for `CCN(CC)Cc1cc2[nH]c3c4ccc(Cl)cc4ncc3c2cc1OC` (tested in a mixture with another compound), the growth inhibition in assay [1] (setting [7]) is 3% (inactive); in assay [1] (setting [8]) it was 71% (active); in assay [1] (at 50.0 µM) it was 59.4% (inactive) and 65% (inactive); in assay [2] (setting [7]) it was 2% (inactive); in assay [2] (setting [8]) it was 58% (inactive); in assay [2] (at 50.0 µM), 38.8% (inactive) and 66% (inactive). Besides, the growth inhibition in assay [3] (setting [7]) is 0% (inactive); in assay [3] (setting [8]) it was 48% (inactive); in assay [3] (at 50.0 µM), 55.1% (inactive) and 74.2% (active); in assay [4] (setting [7]), -2% (inactive); in assay [4] (setting [8]), 47% (inactive); in assay [4] (at 50.0 µM) it was -1.65% (inactive) and 29.1% (inactive). For the same compound, the growth inhibition in assay [5] (setting [7]) is 4% (inactive); in assay [5] (setting [8]) it was 58% (inactive); in assay [5] (at 50.0 µM), 44.8% (inactive) and 48.6% (inactive); in assay [6] (setting [7]), 3% (inactive); in assay [6] (setting [8]), 74% (active); in assay [6] (at 50.0 µM) it was 64.3% (inactive) and 77.5% (active).

On to `O=C1C=CC(=O)N1c1ccc(N=Nc2ccccc2)cc1`, for which the growth inhibition is 97% (active) in assay [1] (setting [7]); 99% (active) in assay [1] (setting [8]); 86.2% (active) and 7.45% (inactive) in assay [1] (at 50.0 µM); 99% (active) in assay [2] (setting [7]); 99% (active) in assay [2] (setting [8]); 86.2% (active) and -13.1% (inactive) in assay [2] (at 50.0 µM). For the same compound, the growth inhibition is 99% (active) in assay [3] (setting [7]); 91% (active) in assay [3] (setting [8]); 89.7% (active) and 21.8% (inactive) in assay [3] (at 50.0 µM); 98% (active) in assay [4] (setting [7]); 92% (active) in assay [4] (setting [8]); 87.2% (active) and 20.6% (inactive) in assay [4] (at 50.0 µM). Besides, the growth inhibition is 99% (active) in assay [5] (setting [7]); 91% (active) in assay [5] (setting [8]); 87% (active) and 5.75% (inactive) in assay [5] (at 50.0 µM); 98% (active) in assay [6] (setting [7]); 99% (active) in assay [6] (setting [8]); 85.5% (active) and 5.9% (inactive) in assay [6] (at 50.0 µM).

Regarding `O=[N+]([O-])c1ccc(OCCN(Cc2ccccc2)Cc2ccccc2)c([N+](=O)[O-])c1`, the growth inhibition in assay [1] (setting [7]) was 3% (inactive); in assay [1] (setting [8]), 70% (active); in assay [1] (at 50.0 µM), 71.5% (active); in assay [2] (setting [7]), 3% (inactive); in assay [2] (setting [8]) it was 38% (inactive); in assay [2] (at 50.0 µM), 59.2% (inactive). In addition, the growth inhibition in assay [3] (setting [7]) is -11% (inactive); in assay [3] (setting [8]), 61% (inactive); in assay [3] (at 50.0 µM) it was 60.4% (inactive); in assay [4] (setting [7]), 4% (inactive); in assay [4] (setting [8]), 24% (inactive); in assay [4] (at 50.0 µM), 34.1% (inactive). The growth inhibition in assay [5] (setting [7]) was 3% (inactive); in assay [5] (setting [8]) it was 54% (inactive); in assay [5] (at 50.0 µM) it was 71.5% (active); in assay [6] (setting [7]) it was 5% (inactive); in assay [6] (setting [8]), 58% (inactive); in assay [6] (at 50.0 µM), 74.8% (active).

In the case of `O=C(O)c1ccc2c(c1)Cc1cc([N+](=O)[O-])ccc1-2`, the growth inhibition in assay [1] (setting [7]) is -3% (inactive); in assay [1] (setting [8]), 88% (active); in assay [1] (at 50.0 µM), 70.1% (active); in assay [2] (setting [7]), -7% (inactive); in assay [2] (setting [8]) it was 72% (active); in assay [2] (at 50.0 µM) it was 13.4% (inactive). Besides, the growth inhibition in assay [3] (setting [7]) was 7% (inactive); in assay [3] (setting [8]) it was 85% (active); in assay [3] (at 50.0 µM) it was 64% (inactive); in assay [4] (setting [7]), -92% (inactive); in assay [4] (setting [8]), 83% (active); in assay [4] (at 50.0 µM), 34.6% (inactive). Besides, the growth inhibition is -10% (inactive) in assay [5] (setting [7]); 0% (inactive) in assay [5] (setting [8]); 14% (inactive) in assay [5] (at 50.0 µM); 4% (inactive) in assay [6] (setting [7]); 82% (active) in assay [6] (setting [8]); 73% (active) in assay [6] (at 50.0 µM).

In the case of `Oc1c(Cl)cc(Cl)c(Cl)c1Cl`, the growth inhibition in assay [1] (setting [7]) is -2% (inactive) and 11% (inactive); in assay [1] (setting [8]) it was 94% (active) and 98% (active); in assay [1] (at 50.0 µM), 85.2% (active) and 98.3% (active); in assay [2] (setting [7]), 8% (inactive) and 14% (inactive); in assay [2] (setting [8]), 96% (active) and 98% (active); in assay [2] (at 50.0 µM), 94.3% (active) and 99.6% (active). Besides, the growth inhibition in assay [3] (setting [7]) was -3% (inactive) and 3% (inactive); in assay [3] (setting [8]) it was 98% (active) and 86% (active); in assay [3] (at 50.0 µM), 80.5% (active) and 99.3% (active); in assay [4] (setting [7]), 11% (inactive) and -10% (inactive); in assay [4] (setting [8]), 98% (active) and 97% (active); in assay [4] (at 50.0 µM), 89.7% (active) and 98.5% (active). The growth inhibition in assay [5] (setting [7]) is -3% (inactive) and 39% (inactive); in assay [5] (setting [8]), 85% (active) and 96% (active); in assay [5] (at 50.0 µM) it was 88.8% (active) and 99.1% (active); in assay [6] (setting [7]), 4% (inactive) and 7% (inactive); in assay [6] (setting [8]), 92% (active) and 96% (active); in assay [6] (at 50.0 µM), 93.8% (active) and 98.7% (active).

Turning to `NC(=O)c1cc(Br)cc(Br)c1O`, the growth inhibition in assay [1] (setting [7]) is 14% (inactive); in assay [1] (setting [8]), 79% (active); in assay [1] (at 50.0 µM) it was 62.2% (inactive); in assay [2] (setting [7]), -13% (inactive); in assay [2] (setting [8]), 86% (active); in assay [2] (at 50.0 µM), 75.1% (active). For the same compound, the growth inhibition was 9% (inactive) in assay [3] (setting [7]); 90% (active) in assay [3] (setting [8]); 48.5% (inactive) in assay [3] (at 50.0 µM); 5% (inactive) in assay [4] (setting [7]); 87% (active) in assay [4] (setting [8]); 94.5% (active) in assay [4] (at 50.0 µM). Besides, the growth inhibition in assay [5] (setting [7]) was 1% (inactive); in assay [5] (setting [8]), 77% (active); in assay [5] (at 50.0 µM) it was 89.8% (active); in assay [6] (setting [7]), -10% (inactive); in assay [6] (setting [8]) it was 85% (active); in assay [6] (at 50.0 µM), 79.6% (active).
